# Screening results: PubChem, several laboratories
# Anthrax LF inh2 – anthrax lethal factor protease inhibition; P15917; multiplex microsphere protease cleavage assay, LF; inhibition, % at 10 µM; actives 0.12% (n = 360,000); also: plate controls were buffer without enzyme for full effect and enzyme alone for no effect
# BoNT-F LC inh – inhibitors of Botulinum neurotoxin F light chain protease | Multiplex microsphere protease cleavage assay, flow cytometry | inhibition, % at 10 µM | actives 0.22% (n = 360,000) | AID 588497; in the data active = inhibition above about 35%, passing the limit was not always enough; inconclusive = no clear call, values can overlap the other calls; also: plate controls were buffer without enzyme for full effect and enzyme alone for no effect
# BoNT-A LC inh2 – blocks Botulinum neurotoxin A light chain protease; multiplex microsphere protease substrate cleavage, flow cytometry; inhibition, % at 10 µM; actives 0.17% (n = 360,000); AID 588499; also: plate controls were buffer without enzyme for full effect and enzyme alone for no effect
# Vc quorum ag-1 – induces V. cholerae light production without autoinducers. actives 0.16% (n = 350,000). V. cholerae BH1578 lux reporter, luminescence, 6 h. AID 588436. activation, % at 18.7 µM; in the data active = activation mostly above about 9.7%, no sharp cut-off; inconclusive = no clear call, values can overlap the other calls; inactive = mostly below about 3.7%
# Bead autofluor – flagged as autofluorescent in microsphere protease counterscreen. actives 3.1% (n = 360,000). AID 624483. compound autofluorescence counterscreen, microsphere flow cytometry; active compounds read high. fluorescence intensity (test concentration not listed); in the data active = fluorescence intensity above about 16000; inconclusive = no clear call, values can overlap the other calls
# MazEF act – activators of E. coli MazEF toxin-antitoxin RNase; P0AE70; actives 0.32% (n = 350,000); activation, % at 20 µM; FAM/BHQ RNA-DNA oligo cleavage fluorescence, 5 h; in the data active = activation above about 50%
# Target sequence (P0AE70 whole entry, looked up): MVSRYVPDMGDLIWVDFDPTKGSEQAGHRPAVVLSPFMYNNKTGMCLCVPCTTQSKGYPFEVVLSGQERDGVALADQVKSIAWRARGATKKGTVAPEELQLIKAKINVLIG
# Vc quorum ag-2 – induces V. cholerae light production without autoinducers. shares compounds with Vc quorum ag-1. V. cholerae BH1578 lux reporter, luminescence, 6 h. activation, % at 50 µM. 620 tested, under 10 active; call rule not given here
# The depositor's hits bear a star; i = inactive; ? = inconclusive; . = no result given. Most compounds without a hit are left out; they make up all but 3.9% or so of the library. Rule as the data show it, unless noted: active = inhibition above about 30%; inconclusive = no clear call, values can overlap the other calls; inactive = below that.
SMILES,Anthrax LF inh2,BoNT-F LC inh,BoNT-A LC inh2,Vc quorum ag-1,Bead autofluor,MazEF act,Vc quorum ag-2
CCCOC(=O)c1ccc(NC(=O)CCC(=O)OCC)cc1,0,11,4,12,21063*,3,0
COc1cc(NC(=O)Cc2cccs2)ccc1-n1cnnn1,-2,-8,0,20,3351,7,5
Cc1[nH]c2ccc3c(ncn3CCC#N)c2c1C,1,-2,2,14,15721,9,1
CCCCn1nnnc1NCc1ccc(N2CCCC2)cc1,-13,-59,2,829*,1645,9,3
COc1ccc(S(=O)(=O)N2CCCC(C(=O)NCc3ccncc3)C2)cc1 (centres undefined),2,-10,0,32*,2565,4,0
CC1CC(C)CN(C(=O)Cn2c(=O)n(CCCCC(=O)NC3CCCC3)c(=O)c3ccccc32)C1 (centres undefined),2,37*,0,i,3620,3,.
O=C(O)c1cccc(Nc2ncnc3c2cnn3-c2ccccc2)c1,-4,-6,0,17*,3182,5,0
Cc1ccc(C2(c3ccccc3)NC(=O)N(CC(=O)NC3(C#N)CCCC3)C2=O)cc1C (centres undefined),-6,-3,0,-1,3942,5,.
O=C(CSc1nnnn1-c1ccccc1)c1cc2ccccc2oc1=O,4,-28,-1,i,4399,0,.
Cc1ccccc1NC(=O)Cc1nc(COC(=O)c2ccccn2)cs1,-5,-4,3,14,5983,5,0
CN(C(=O)COC(=O)c1ccc(Cl)s1)C1(C#N)CCCCC1,.,.,.,i,.,-6,.
O=C(COC(=O)c1ccc(O)cc1)c1ccc2c(c1)OCCO2,3,5,2,14,5793,-1,6
COc1ccc(C2C3=C(CCCC3=O)N(CC(=O)O)C3=C2C(=O)CCC3)cc1Cl,10,?,-1,0,3979,9,.
Cc1cc(C(=O)OCC(=O)Nc2ccccc2F)c(C)o1,.,.,.,57*,.,-2,15
CCn1c(SCC(N)=O)nnc1-c1ccco1,-8,-3,0,-1,2509,7,.
CCc1ccc2c(c1)C(c1cccs1)=NNC(c1cccnc1)=N2,-3,2,?,i,19854*,-4,.
CCOc1ccccc1CNCc1ccc(C(=O)O)cc1,-6,-5,-1,i,4985,-3,.
Cc1ccn2cc(C34CC5CC(CC(C5)C3)C4)nc2c1,-2,-2,-1,0,1967,-24,.
CN1CCN(Cc2ccc(OCc3ccccc3)cc2)CC1,-5,-14,-1,-1,11055,-4,.
CC(C)(C)c1ccc(C(=O)OCC(=O)NC2CC2)cc1,0,-3,-3,26,6965,1,18
Cc1ccc(C)c(NC(=O)CN(C)C(=O)CCN2C(=O)c3ccccc3C2=O)c1,-2,-12,-1,25*,2188,8,0
C=C1C[C@@H]2C[C@@H]2CN(S(=O)(=O)c2ccc(C)cc2)[C@@H]1COCc1ccccc1,6,5,0,.,5489,.,.
CC(=O)Oc1ccc2c(c1)O/C(=C\c1ccncc1)C2=O,8,28,-1,-1,3367,-617,.
C=CCN1C(=O)c2ccc(C(=O)N(CC)CC(=O)Nc3cc(Cl)ccc3C)cc2C1=O,1,5,6,15*,?,-7,0
C=C(CN(C)C)C(=O)c1cc(C)ccc1C,0,1,1,-6,3454,-18,.
SMILES,Anthrax LF inh2,BoNT-F LC inh,BoNT-A LC inh2,Vc quorum ag-1,Bead autofluor,MazEF act,Vc quorum ag-2
CC1CC(C)(C)NC(=S)N1CCCC(=O)Nc1ccc(F)cc1 (centres undefined),-1,6,0,1,3293,-1,.
Cc1[nH][nH]c(=O)c1/C=N/N1CCOCC1,-4,1,0,7,2001,-9,.
CC(=O)c1c(N2CCC(C(N)=O)CC2)nc(=S)n(-c2ccccc2)c1C,-3,-1,0,7,22860*,-3,0
CCNC(=O)CCSc1nnc(-c2ccco2)o1,-2,4,0,835*,2542,-1,i
COCCNc1nc2c(c(=O)n(Cc3ccc(OC)cc3)c(=O)n2C)n1C,-3,-2,-1,14,22936*,9,0
CC(=O)Nc1nc(SCc2ccc(Cl)cc2Cl)n[nH]1,-8,3,?,i,19910*,2,.
Cc1ccc(CN(C(=O)c2csnn2)C(C(=O)NC2CCCC2)c2cccnc2)cc1 (centres undefined),-9,-14,1,0,3648,-15,.
Cc1ccc(N2C(=O)C(CN(C)C)C2c2ccccc2)cc1 (centres undefined),.,.,.,17*,.,-3,2
COc1ccc(-c2cn3c(C)c(C(=O)NC(C)(C)C)sc3n2)cc1,-4,-4,0,0,6765,6,.
COC(=O)Cc1c(C)c2ccc(OC(=O)c3ccccc3)cc2oc1=O,-2,-1,0,12,8549,-2,0
CCOc1ccc(S(=O)(=O)NCCC(=O)NCc2ccncc2)cc1,-2,-9,0,-1,5202,5,.
C[C@H]1CN([C@@H](C)CO)C(=O)c2cccc(NC(=O)C3CC3)c2O[C@H]1CN(C)S(=O)(=O)c1cccs1,0,-6,-1,24,3654,6,0
COc1ccccc1C(=O)Nc1ccc(S(=O)(=O)N2CCc3ccccc32)cc1,-5,-15,-1,i,4678,-10,.
COc1cc(C(C)=O)ccc1OCC(=O)Nc1cc(Cl)ccc1-n1cncn1,-5,5,-1,19,6723,3,0
CN(CC(=O)Nc1ccccc1Cl)C(=O)c1cccc(-n2cccc2)c1,-1,-5,-3,14,6867,-2,0
CC1(C(=O)N2CCN(c3ccc([N+](=O)[O-])cc3)CC2)CC1(Cl)Cl (centres undefined),1,12,-1,25,3458,11,2
Cc1ccc(/C=N/NC(=S)NCCc2ccccc2)s1,-3,-6,-1,i,4496,3,.
CC(C)c1ccc(OCC(=O)NC2CCCC2)cc1,-1,-3,-1,.,5327,-3,i
O=C(CCNC(=O)c1ccc(Cl)cc1)NCC(c1ccco1)N1CCCCC1 (centres undefined),2,0,6,14,4736,-1,0
COc1ccccc1N1CCN(C(=O)c2cc3c(s2)CCC3)CC1,1,-2,0,12,3559,-10,0
